The list is not random: actives were taken first. Their share in the collection is about 11%.
Tau fibril ThT: inhibitors of human tau fibril formation, thioflavin T binding; recombinant tau K18 P301L, heparin-induced fibrillization, ThT fluorescence; Potency, µM (doses to about 57.4 µM), usual class: inhibitors; 270,000 tested, 2.1% active; also: nearly all actives have a fitted effect of over 55% in size
Target sequence (P10636 561-689 P618L limits assumed): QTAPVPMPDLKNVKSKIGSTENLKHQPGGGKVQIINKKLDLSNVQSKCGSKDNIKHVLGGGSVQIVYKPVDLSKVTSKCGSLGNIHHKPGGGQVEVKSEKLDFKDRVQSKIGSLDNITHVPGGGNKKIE
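Heparin-induced (20 uM) aggregation of recombinant human K18 P301L tau, 15 uM unlabeled with 0.24 uM labeled, pH 7 acetate buffer, 6 hr at 37 C with compound. Fibrils quantified by 30 uM ThT fluorescence after 1 hr ambient incubation.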
Tau fluor cs: counter-screen for tau fibril formation inhibitors; Potency, µM (titrated, usually from 57.7 µM); tau K18 P301L (four-repeat tau fragment) Alexa594 fluorescence, heparin fibrillization; 280,000 tested, 0.93% active; also: nearly all actives have a fitted effect of over 55% in size
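Human K18 P301L tau (15 uM unlabeled plus 0.24 uM Alexa 594-labeled, final) in 100 mM sodium acetate pH 7 was mixed with compound and 20 uM heparin and incubated 6 hr at 37 C.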
Sfp inh: Sfp phosphopantetheinyl transferase inhibition; Potency, µM, actives largely listed as inhibitors; Q9F4F7; Biochemical Sfp PPTase activity, qHTS; 310,000 tested, 3.5% active;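 also: the enzyme is Sfp with the accession as filed and its product quenches rhodamine fluorescence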
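Fluorescence-quenching assay: 15 nM Sfp-PPTase preincubated 15 min at room temperature with compound, then 5 uM rhodamine-CoA and 12.5 uM BHQ-2-labelled YbbR peptide added. Fluorescence (ex 525/em 598 nm) read at start and after 30 min; difference gives rate.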
G9a inh: inhibitors of human histone lysine methyltransferase G9a. Q96KQ7. G9a H3K9 monomethylation, AlphaScreen, 2 h. Potency, µM (series often up to 102 µM), most hits filed as inhibitors. 350,000 tested, 8.8% active. AID 504332; also: nearly all actives have a fitted effect of over 75% in size
Target sequence (Q96KQ7 913-1193 limits assumed): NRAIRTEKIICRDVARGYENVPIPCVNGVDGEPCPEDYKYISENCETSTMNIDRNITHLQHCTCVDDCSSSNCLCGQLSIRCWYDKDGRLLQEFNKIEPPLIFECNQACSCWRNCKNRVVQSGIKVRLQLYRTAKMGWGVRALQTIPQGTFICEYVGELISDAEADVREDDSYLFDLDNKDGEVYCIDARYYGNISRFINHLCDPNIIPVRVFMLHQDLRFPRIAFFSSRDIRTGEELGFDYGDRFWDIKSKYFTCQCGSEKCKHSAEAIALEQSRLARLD
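Compounds were preincubated with 20 nM G9a for 15 min, after which biotinylated H3K9 peptide (500 nM) and SAM (20 uM) started a 2 h room-temperature reaction. Monomethylated product was quantified by antibody-based AlphaScreen chemiluminescence.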
FBPA coupling cs: counter-screen for Giardia aldolase inhibitors: coupling enzyme system; coupling enzyme system counterscreen, AmpLite Red fluorescence; activity change, negative = inhibition, % at 58.2 µM, hits read low; 290,000 tested, 0.67% active; AID 2472; in the data active = activity change below about -30%
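Counterscreen of the coupled detection system alone, without aldolase: glyceraldehyde-3-phosphate coupling enzymes plus AmpLite Red readout. Compounds at 57.5 uM final, 10 min RT preincubation, 20 min RT reaction, fluorescence 525/598 nm.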
Tau fibril FP: blocks human tau fibril formation measured by polarization; P10636; K18 P301L tau heparin fibrillization, Alexa594 FP, 6 h; Potency, µM (top dose mostly 57.7 µM), hits mostly inhibitors; 280,000 tested, 0.39% active; AID 1468; also: nearly all actives have a fitted effect of over 55% in size
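Quantitative HTS format: compounds meet 15 uM recombinant K18 P301L tau and Alexa 594-tau tracer in 100 mM sodium acetate pH 7; 20 uM heparin triggers fibrillization at 37 C over 6 hr; FP gives the signal.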
Hits are given with their value; i = inactive; ? = inconclusive; nt = not tested or not shown; [ ] = another dose, or the depositor's remark. Unless noted, calls follow the shape of the dose curve; as a rule, active = well fitted curve in the direction sought with a large enough effect; inconclusive = small, poorly fitted or top-dose-only effect, or another doubt; inactive = no such curve, though single readings can be large; an effect the other way counts as inactive or inconclusive.

SMILES | Tau fibril ThT | Tau fluor cs | Sfp inh | G9a inh | FBPA coupling cs | Tau fibril FP
CN1C(=O)/C(=C/C=C2\SCCN2C)SC1=S | ? | i | i | 8.91µM | i | i
O=C1C2CCCN2C(=S)N1c1ccc(Cl)cc1 (centres undefined) | nt | nt | i | i | i | nt
CCOc1ccc(NC(=O)c2ccc(NC(=O)c3cn4c5c(c(N6CCN(C)CC6)c(F)cc5c3=O)OCC4C)cc2)cc1 (centres undefined) | i | i | i | 50µM | i | i
CCN(CC)CCCN(c1ccccc1)C1Cc2ccccc2C1 | nt | nt | i | ? | nt | nt
CCOC(=O)c1c(N)sc2c1C1CCN2CC1 | i | i | i | 79µM | i | i
Cc1ccccc1NC(=S)NC(NC(=O)COc1ccccc1)C(Cl)(Cl)Cl (centres undefined) | 14.1µM | i | i | i | i | ?
OC(c1ccccc1)(c1ccccc1)C1CCN(C(=S)NCCc2ccccc2)CC1 | i | i | i | i | i | i
Cc1ccc(C(=O)N/C(=C\c2ccc(Cl)cc2)C(=O)NC2CCCCC2)cc1 | i | i | nt | i | nt | i
Cc1ccc(C(=O)CSc2nccn2-c2ccccc2)cc1 | i | i | ? | 32µM | i | i
O=C(O)Cn1nc(N2CCN(c3ccccc3)CC2)ccc1=O | i | i | nt | i | nt | i
O=S(=O)(c1cccc2nsnc12)N1CCN(C/C=C\c2ccccc2)CC1 | i | i | i | 50µM | i | i
COc1ccc(-c2nc(C)c(C(C)=O)n2O)cc1 | i | i | i | i[12.7 µM] | i | i
CCc1ccc(NS(=O)(=O)c2ccc3[nH]cc(C(=O)NC4CCCC4)c(=O)c3c2)cc1 | i | ? | nt | ? | nt | 11.2µM
COc1ccccc1/C=C1\CCC(C2CCCC2)C1=O (centres undefined) | nt | nt | i | i | i | nt
Cc1ccc2[nH]c3c(c2c1)CN(C(=O)CN1CC(C)OC(C)C1)CC3 (centres undefined) | i | i | i | ? | -32.9 | i
Cc1c(C)c2cc(Cl)c(OCc3nn[nH]n3)cc2oc1=O | i | i | 79µM | ? | i | i
CNC(=O)[C@H]1O[C@H](n2cnc3c(NCc4cccc(I)c4)ncnc32)[C@@H](O)[C@@H]1O | i | i | i | nt | i | ?
COc1cc(C(=O)NC(c2ccc(Cl)cc2)c2cc(Cl)c3cccnc3c2O)cc(OC)c1OC (centres undefined) | i | i | nt | i | nt | i
O=C(CCN1C(=O)/C(=C\c2cccs2)SC1=S)Nc1ccc(C(=O)O)cc1 | nt | nt | i | ? | nt | nt
O=C(NC1(C(F)(F)F)NC(=O)N(Cc2ccco2)C1=O)c1cccnc1 (centres undefined) | i | i | ? | 39.8µM | i | i
CN1C(=O)/C(=C/c2cn(CC(=O)N3CCCCC3)c3ccccc23)NC1=S | nt | nt | i | 39.8µM | nt | nt
COC(=O)c1[nH]c(C)c(/C(O)=C2\C(=O)C(=O)N(CCN3CCOCC3)C2c2ccccc2OC)c1C (centres undefined) | i | i | i | 50.1µM | i | i
N#Cc1cc2c(nc1SCc1ccc(Cl)nc1)CCCCC2 | i | i | i | i[12.7 µM] | i | i
Cn1c2ccccc2c(=O)c2ccc(C#Cc3ccc(N)cc3)cc21 | nt | nt | i | 50µM | i | nt
Cc1nc(N)sc1-c1csc(N(C)c2ccc(O)cc2)n1 | 15.8µM | ? | i | 44.7µM | i | ?
SMILES | Tau fibril ThT | Tau fluor cs | Sfp inh | G9a inh | FBPA coupling cs | Tau fibril FP
O=C(Nc1nc(-c2ccccn2)cs1)c1ccc(Br)s1 | ? | ? | i | 50µM | i | i
COc1ccc(OC)c2c(C)c(C)[nH]c12 | ? | ? | 10µM | 40µM | i | i
Cc1ccc(C(=O)Nc2nnc(CC(=O)N/N=C/c3ccncc3)s2)cc1 | ? | i | i | 35.5µM | i | i
C=CCNCCOCCSc1ccc(Cl)cc1 | i | i | i | 7.94µM | i | i
COc1ccc(C(=O)N/C(=C\c2cn(C)c3ccccc23)C(=O)NCCN2CCOCC2)cc1OC | nt | nt | i | 50µM | i | nt
COc1ccc(C(=O)CN2C(=O)N(c3ccc(C(C)=O)cc3)S(=O)(=O)c3ccccc32)cc1 | i | i | nt | i | nt | i
COc1ccccc1N1CCN(C(=O)c2oc3ccc(F)cc3c2C)CC1 | ? | i | i | i | i | i
O=C(C1CCOCC1)N1CCCC(N2CCN(c3ccc(F)cc3)CC2)C1 (centres undefined) | nt | nt | i | nt | nt | nt
CCCNS(=O)(=O)c1ccc2nc(NC(=O)c3ccc(F)cc3)sc2c1 | 28µM | i | nt | 1.4µM | nt | ?
Fc1ccccc1C1c2[nH]c3ccccc3c2CCN1CCCn1cccn1 (centres undefined) | i | i | i | 40µM | i | i
CC1(C)c2ccccc2N2CC(=O)N(CC(N)=O)C21C (centres undefined) | ? | 32µM[fluorescent] | i | ? | i | ?

Source: PubChem BioAssay
